Tg IFNy HTS – T. gondii growth inhibition with IFN-gamma, primary screen, cell-based; activity change, negative = inhibition, % (no concentration beside the values); 69,000 compounds, 3.8% hits; Toxoplasma gondii growth in IFN-gamma-treated host cells; hits give low values; in the data active = activity change below about -70%, passing the limit was not always enough;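 also: host cells are HeLa cells infected with Toxoplasma gondii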
* hit, by the source's call; ! = a repeat was not active. Only a selection was taken, and hits are over-represented in it overall.

SMILES	Tg IFNy HTS
CCN1CCN(Cc2ccc(Nc3ncc(F)c(-c4cc(F)c5nc(C)n(C(C)C)c5c4)n3)nc2)CC1	-78*
COCC(=O)N1C[C@H](OCCCn2cccn2)[C@@H]2OCCC[C@@H]21	4
CCOC1C2CCC1N(C(=O)c1cc(C)nn1CC)CCO2 (stereo not given)	-5
COc1ccc(S(=O)(=O)Nc2ccc3c(c2)C(=O)N([C@@H](C)CO)C[C@H](C)[C@@H](CN(C)S(=O)(=O)c2ccc(Cl)cc2)OCCCC[C@H](C)O3)cc1	-130*
COc1ccc(C(=O)N2CCN(c3cnn(C)c(=O)c3Cl)CC2)cc1OC	0
Cc1ccccc1C(=O)NN1C(=O)c2ccccc2C1=O	-31
CCOCC1COCCC12CCN(C(=O)CCc1ccccc1)CC2 (stereo not given)	-1
CCOc1ccc(NC(=O)C2=C(C)C(=O)OC23CCN(Cc2ccccc2)CC3)cc1	30
Cc1cccc(NC(=O)N2CCC(c3nc(C(=O)N4CCCC4)c(C)o3)CC2)c1	-19
N#C/C(=C/c1ccc(O)c(O)c1)C(=O)NCCCc1ccccc1	3
CC(C)NC(=O)[C@H]1C[C@@H]2CCN(Cc3cnn(C)c3)C[C@@H]2O1	-4
Cc1ccc(NC(=O)c2nc3ccccc3n(C)c2=O)c(-c2cc(C)[nH]n2)c1	-17
Cc1onc(-c2c(Cl)cccc2Cl)c1C(=O)NC(=S)Nc1ccccc1	-73*
Cc1ccc(-c2nnc(-c3nc(Nc4nc5ccccc5s4)c4ccccc4n3)o2)cc1	-6
O=C(Cc1cccs1)N1CCC(c2nnc(-c3ccccc3)c(-c3ccccc3)n2)CC1	-18
COCCN1CCc2nc(-c3cnn(C)c3)nc(NC3CC3)c2C1	78
CCS(=O)(=O)N1CCc2nc(-c3cccc(F)c3)nc(NC3CC3)c2C1	-35
CN1CCCC(CN2c3ccccc3Sc3ccccc32)C1 (stereo not given)	16
CCN1c2cc(C)ccc2-n2cccc2C12CCN(C(=O)Nc1ccccc1Cl)CC2	-110*
COCCN1C(=O)CCc2cc(NS(=O)(=O)c3ccc4c(c3)CCC4)ccc21	-63
Cc1cc(C(=O)NCCc2c[nH]c3ccccc23)c2c(=O)n(C)c(=O)n(C)c2n1	37
NC(=O)c1csc(-c2cc(NC3CCCC3)nc3[nH]ccc23)n1	-76*
Cc1ccc(CN2CCO[C@H]3[C@H]2CC[C@H]3OCC(=O)N2CCCC2)o1	4
CC1(C)NC(=O)N(CC(=O)Nc2ccc(N3CCCCC3)c(C(F)(F)F)c2)C1=O	-23
C[C@]12CCC3c4ccc(OS(=O)(=O)O)cc4CCC3C1CCC2=O (stereo not given in full)	17
SMILES	Tg IFNy HTS
O=C(c1ccc2cccnc2c1O)N1CCCC(CCc2ccc(F)cc2)C1 (stereo not given)	-81*
Cc1ccc2c(c1C)-n1cccc1C1(CCN(S(=O)(=O)c3ccc(Cl)s3)CC1)N2	33
Cc1nc(OCC(=O)Nc2ccccc2Cl)c2ccccc2n1	-15
COc1ccc2c(c1)c(CN(C)Cc1n[nH]c3c1CCCC3)cn2C(C)C	17
CCOC(=O)c1c(NC2=NC3(CCCCC3)Cc3ccccc32)sc2c1CCCC2	31
COc1cc(Nc2nc(-c3nnc(-c4ccccc4)o3)nc3ccccc23)cc(OC)c1OC	-125*
CCOCC(=O)N1CCC2(CCC(=O)N2CCN2CCCC2)CC1	-89*
CN(C)c1nc(-c2ccccc2)nc(Nc2ccc(Cl)cc2Cl)c1C#N	99
O=C(NCc1cccc(Cl)c1)c1c(O)c2cccnc2[nH]c1=O	-36
Cc1cc(NC(=O)N2CCC3(CC2)Nc2ccccc2-n2cccc23)ccc1Br	-116*
COCCN1C(=O)CCc2cc(NS(=O)(=O)c3ccc(OC)c(Cl)c3)ccc21	-5
CSc1ccc(C2c3[nH]c4ccccc4c3CCN2C(=O)c2ccc3c(c2)OCO3)cc1 (stereo not given)	209
COC(=O)C1(C)CCN(c2nc(-c3cccnc3)nc3c2cnn3C)CC1	-41
O=C(NCCc1csc(-c2ccc(F)cc2)n1)C(=O)Nc1cccc(F)c1	-68
OCCn1cc(-c2ccc3c(c2)CC/C3=N\O)c(-c2ccncc2)n1	-78*!
CCC1c2cccn2CCN1C(=O)c1cc2n(n1)CCCN(C(C)C)C2 (stereo not given)	8
CCn1c(C2CCN(C(=O)c3ccc(C4CCCN4)s3)CC2)n[nH]c1=O (stereo not given)	-3
N#CCCNC(=O)c1cc2c(c3ccccc3n2CC2CC2)n1-c1ncccn1	-46
COc1ccc(-c2ncc(Cl)cn2)c2ccc(C)nc12	-38
COc1ccc(CSc2nc(C)cc(C)c2C#N)cc1	-21
COCC1CN(C(=O)N(C)C)Cc2nccn2C1 (stereo not given)	-42
O=C(NCC1OCCc2ccccc21)c1cnn2c1CCCC2 (stereo not given)	-4
O=c1cc(O)c2c(=O)n3c4c(cccc4c2o1)CCC3	-15
Cc1cnc(CCNC(=O)CC2CCN(S(=O)(=O)c3cccc(F)c3)CC2)s1	21
Cc1ccc(CN2CCC3(CC2)COCCN(c2ncccn2)C3)s1	-2
SMILES	Tg IFNy HTS
CNCc1ccccc1	9
C[C@@H]1CN([C@@H](C)CO)S(=O)(=O)c2ccc(-c3ccncc3)cc2O[C@H]1CN(C)S(C)(=O)=O	72
C[C@H]1C[C@H]2CN(C(=O)c3ccc4c(c3)OCO4)C[C@H]2O1	24
COc1ccc(OC)c(NC(=O)c2cncc(NS(=O)(=O)c3ccc(Br)cc3)c2)c1	19
O=C(c1cnccn1)N1CCC(F)(F)C2(CCN(c3ncccc3F)C2)C1 (stereo not given)	-1
COc1ccccc1C(=O)Nc1cccc(NC(=O)c2c(Cl)cnn2C)c1	-85*
CCS(=O)(=O)N1CCC2(CC1)OC(=O)C(C)=C2C(=O)NCCN(C)C	9
Cc1cccc(Cn2nc(C)cc2NC(=O)c2ccc(=O)[nH]c2)c1	-47
COC(=O)[C@@H]1Cc2c([nH]c3ccccc23)CN1C(=O)c1cc(C)nc(C)n1	-72*
Oc1[nH]c2ccccc2c1N=Nc1nc(Nc2ccccc2)nc(N2CCOCC2)n1	-99*
COc1ccc(-c2ncnc3c2c(C(=O)Nc2ccc(C)nc2)c2ccccn23)cc1	39
O=C(c1ccccc1)N1CCC2(CC1)Nc1ccc(Cl)cc1-n1cccc12	6
Cc1ccc(S(=O)(=O)N=Nc2c(O)[nH]c3ccccc23)cc1	31
CCNS(=O)(=O)c1ccc(-c2oc3cc(S(=O)(=O)NCC)ccc3c2Cl)cc1	-78*
CNC(=O)COc1ccc(-c2cccc(-n3cccn3)c2)cc1	12
CCCc1[nH]ncc1C(=O)N1CCCC(c2[nH]ncc2-c2ccc(F)cc2)C1 (stereo not given)	-8
O=C(c1ccccc1F)N1C[C@H](OCC2CC2)[C@@H]2OCCC[C@@H]21	39
FC(F)(F)c1ccnc(NCc2ccc3c(c2)OCO3)n1	51
Cc1cc(CN(C)C(=O)c2cccc(NCc3ccc(C)s3)c2)on1	-25
COc1ccc(CC(=O)NCCc2csc(-c3ccc(Cl)cc3)n2)cc1OC	13
Cc1nc(C)c(C(=O)NCCc2cc3nc(-c4ccncc4)ccn3n2)s1	1
Cc1cccc(-c2[nH]c(C(C)(C)C)nc2-c2ccc3c(c2)OCO3)n1	-83*
